Source: PubChem
The list is not random: actives were taken first. Their share in the collection is about 5.8%.
GBA mod: human lysosomal glucosylceramidase modulation; P04062; purified enzyme, resorufin glucoside fluorescence (screen aimed at inhibitors), 20 min; Potency, µM; 1.1% of 48,000 active; in the data active means potency below about 15 µM; inconclusive means mostly about 16 µM to 33 µM;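 further: the screen sought inhibitors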
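Compounds titrated against 0.2 nM normal enzyme, 30 uM resorufin beta-D-glucopyranoside substrate, citrate/phosphate buffer with taurocholate and tween-20, pH 5.9. Reaction ran 20 min at room temperature; fluorescence (Ex 548/Em 600) gave AC50.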
Luciferase inh: blocks Photinus pyralis firefly luciferase activity. P08659. purified firefly luciferase, luminescence, 8 min. Potency, µM (doses to about 57.1 µM), hits mostly inhibitors. 2.2% of 72,000 active; further: nearly all actives have a fitted effect of over 40% in size
Target sequence (P08659 whole entry, looked up): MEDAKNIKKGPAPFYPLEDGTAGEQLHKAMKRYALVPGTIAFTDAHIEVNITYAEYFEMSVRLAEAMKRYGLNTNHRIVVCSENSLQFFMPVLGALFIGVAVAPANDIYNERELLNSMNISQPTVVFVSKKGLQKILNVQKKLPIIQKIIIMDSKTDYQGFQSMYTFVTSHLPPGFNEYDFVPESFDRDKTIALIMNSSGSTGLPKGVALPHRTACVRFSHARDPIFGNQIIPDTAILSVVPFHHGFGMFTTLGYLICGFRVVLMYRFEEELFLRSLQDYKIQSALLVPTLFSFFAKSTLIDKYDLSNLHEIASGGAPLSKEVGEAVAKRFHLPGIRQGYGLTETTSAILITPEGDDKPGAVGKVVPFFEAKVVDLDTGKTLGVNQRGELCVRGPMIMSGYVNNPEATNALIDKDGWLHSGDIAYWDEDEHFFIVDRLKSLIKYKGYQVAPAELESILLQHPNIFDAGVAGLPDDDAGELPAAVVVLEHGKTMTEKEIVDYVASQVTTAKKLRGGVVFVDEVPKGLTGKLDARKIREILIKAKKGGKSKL
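Titration-based qHTS; buffer 50 mM imidazole pH 7.2, 50 mM KCl, 7 mM MgCl2, 10 uM ATP, 0.01% Tween 20, 0.05% BSA; luciferase/luciferin detector mix added after compound; 8 min, ambient; luminescence.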
PK Bst: pyruvate kinase (B. stearothermophilus) modulation | purified pyruvate kinase, luminescence ATP production; ribose 5-phosphate activator present at AC10 | Potency, µM | 1.2% of 51,000 active | AID 361; in the data active means potency below about 11 µM; inconclusive means mostly about 12 µM to 25 µM;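 the screen sought inhibitors and activators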
HEK293 cAMP cs: counter-screen for TSHR agonists: cAMP increase in parental HEK293; 2.5% of 73,000 active; parental HEK293 CNG cAMP sensor, membrane potential fluorescence; Potency, µM (series often up to 57.1 µM), hits mostly activators; further: nearly all actives have a fitted effect of over 55% in size
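Parental HEK 293 cells stably expressing a cAMP-gated CNG channel were loaded with membrane potential dye containing 100 uM RO 20-1724 for 60 min. Compound added for 30 min; depolarization read as fluorescence intensity at 590 nm.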
TSHR agonist: activates the human thyroid stimulating hormone receptor. HEK293-CNG-TSHR cells (CNG channel as cAMP sensor), membrane potential dye, cAMP. AID 926. Potency, µM (doses to about 57.1 µM), usual class: activators. P16473. 0.48% of 73,000 active; active means well fitted activation curve with a large enough effect in the main read-out, with a control signal flat, not every such curve was filed as active; inconclusive means small, poorly fitted or top-dose-only effect, or a change in a side signal; inactive means no such curve, though single readings can be large or run the other way; reference of the percent scale not stated here;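 further: the control signal comes from parental cells without the receptor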
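HEK 293 cells stably expressing TSHR and a modified CNG channel, with CNG-only parental cells as counterscreen, were preloaded 60 min at room temperature with membrane potential dye containing 100 uM RO 20-1724. Compound exposure was 30 min, and depolarization was read as fluorescence at 590 nm.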
Each line names hits and unclear results; the compound was inactive in the other large screens; ! = repeats disagree. Unless noted, the call rests on the fitted dose curve; in most records, active means well fitted curve in the direction sought with a large enough effect; inconclusive means small, poorly fitted or top-dose-only effect, or another doubt; inactive means no such curve, though single readings can be large; an effect the other way counts as inactive or inconclusive.

Cc1ccc(C(=O)Nc2sc3c(c2C(=O)O)CCCCC3)o1	Luciferase inh 20µM
CCOC(=O)c1oc2nc3c(cc2c1N)COC(C)(C)C3	none
CC(=O)NCCNc1ncncc1-c1ccc(N(C)C)cc1	none (no result: GBA mod, PK Bst)
C[C@@H]1[C@H]2CC[C@@H]3[C@@H]4CC=C5C[C@@H](N(C)C)CC[C@]5(C)[C@@H]4CC[C@@]32CN1C	none (no result: GBA mod, PK Bst)
CCCOc1ccc(-c2nc(C#N)c(N3CCN(CC)CC3)o2)cc1	GBA mod inconclusive, PK Bst 5.78 (no result: TSHR agonist)
COC(=O)c1ccc(C(NC(=O)OCc2ccccc2)/C(I)=C/[C@@H](C)C(=O)NCc2ccncc2)cc1 (stereo not given in full)	none (no result: GBA mod, Luciferase inh, PK Bst, TSHR agonist)
c1ccc2c(c1)oc1c(Nc3ccc(CN4CCOCC4)cc3)ncnc12	GBA mod inconclusive, Luciferase inh 16µM (no result: TSHR agonist)
Cc1ccc(S(=O)(=O)Nc2cc(C(=O)NCCN3CCCC3)ccc2N2CCCCC2)cc1	GBA mod 10, PK Bst inconclusive
CCCc1ccc(-c2ccc(F)c(N)c2)nc1	Luciferase inh 2µM (no result: GBA mod, PK Bst)
CCCOc1ccc(-c2nc(C#N)c(N3CCN(C)CC3)o2)cc1	PK Bst 7.26 (no result: GBA mod)
C#CCCCO/N=C1/C[C@@H](O)[C@@H](O)[C@@H]2[C@@H]3C(=O)N(c4cccc(Oc5ccccc5)c4)C(=O)[C@H]3CC[C@@H]12	none (no result: GBA mod, PK Bst)
O[C@@H](C1=C/C(=C\c2ccncc2)c2ccccc21)c1ccncc1	none (no result: GBA mod, PK Bst)
O=C(Nc1ccc2nc(-c3ccco3)[nH]c2c1)c1ccco1	Luciferase inh 12.6µM, PK Bst 10.3
CN(C)C(=O)c1ccc(-c2ccc3ncnc(N4CCOCC4)c3c2)cc1	none (no result: GBA mod, PK Bst, TSHR agonist)
Clc1ccccc1OCc1nc(-c2ccccn2)no1	Luciferase inh 10µM, TSHR agonist inconclusive
COc1cc(/C=C\C(=O)N2CCCCC2=O)cc(OC)c1OC	none (no result: GBA mod, PK Bst)
COC(=O)CSc1nnc2n1C(C)(C)Cc1ccccc1-2	none
O=C(COc1ccc(F)cc1Br)N1CCc2ccccc21	Luciferase inh 7.9µM
COc1cccc(Nc2ncc3nc(-c4cccs4)c(=O)n(C[C@H]4CCCO4)c3n2)c1	HEK293 cAMP cs inconclusive, TSHR agonist inconclusive (no result: GBA mod, PK Bst)
Cc1ccc(C(=O)Nc2ccccc2C(=O)NC(CC(=O)O)C(=O)O)cc1 (stereo not given)	GBA mod 10, Luciferase inh 32µM (no result: PK Bst)
O=c1oc(-c2cccs2)nc2scc(-c3cccs3)c12	Luciferase inh 12.6µM
Oc1ccccc1Nc1ncnc2c1oc1ccccc12	none
Cc1ccc(-n2nnnc2SCC(=O)NC(=O)Nc2ccc3c(c2)OCCO3)cc1	GBA mod inconclusive, HEK293 cAMP cs inconclusive, TSHR agonist inconclusive
O=S(=O)(c1ccccc1)n1nc(-c2ccccc2)nc1NCc1ccco1	HEK293 cAMP cs inconclusive, TSHR agonist inconclusive
CCC1CCCCN1C(=O)COC(=O)c1cc2ccccc2cc1O (stereo not given)	HEK293 cAMP cs 32µM, TSHR agonist inconclusive
O=c1c(-c2cccs2)nc2cncnc2n1-c1ccccc1	HEK293 cAMP cs 25µM, TSHR agonist inconclusive (no result: GBA mod, PK Bst)
CCc1nnc(NC(=O)c2ccc(S(=O)(=O)N3CCOCC3)cc2)s1	none (no result: GBA mod, PK Bst)
CN(C)c1ncc2nc(-c3ccccc3)c(=O)n(Cc3cccs3)c2n1	none (no result: GBA mod, PK Bst)
C=C(C)Cn1c(SCC#N)nc2ccccc2c1=O	HEK293 cAMP cs inconclusive, TSHR agonist inconclusive
CC(C)CO/N=C1/C[C@@H](O)[C@@H](O)[C@@H]2[C@@H]3C(=O)N(C4CCCCC4)C(=O)[C@H]3CC[C@H]12	none (no result: GBA mod, PK Bst)
O=C(c1ccccc1)n1nc(-c2ccccc2)nc1NCc1ccco1	TSHR agonist 25.1µM (no result: GBA mod, PK Bst)
Cc1c(N=Cc2ccc(Cl)o2)c(=O)n(-c2ccccc2)n1C	none (no result: TSHR agonist)
O=C(CSc1ccc(-c2nc3ccccc3[nH]2)cn1)N1CCN(C(=O)c2ccco2)CC1	Luciferase inh 20µM (no result: GBA mod)
O=C(OCC(=O)N1CCCCC1)c1cc2ccccc2cc1O	none
O=C(Nc1ccc(-c2nc3ccccc3[nH]2)cc1)c1ccco1	GBA mod inconclusive, Luciferase inh 3.98µM, PK Bst 3.94
COc1ccc(OC)c(C2CC(=O)N3CN(c4ccccc4)CSC3=C2C#N)c1 (stereo not given)	none (no result: GBA mod, PK Bst)
CCC(c1nnnn1Cc1ccc2c(c1)OCO2)N1CCN(c2ccc(OC)cc2)CC1 (stereo not given)	HEK293 cAMP cs inconclusive, TSHR agonist inconclusive
COc1cccc(NC(=O)/C=C\c2ccc(Cl)cc2)c1	HEK293 cAMP cs 32µM, TSHR agonist inconclusive (no result: GBA mod, PK Bst)
c1ccc(CNc2ncnc3ccc(-c4cccnc4)cc23)cc1	none (no result: GBA mod, PK Bst)
Cc1cccc(OCCSc2cc(C)nc(N)n2)c1	HEK293 cAMP cs 32µM, TSHR agonist inconclusive (no result: GBA mod, PK Bst)
COc1cccc(CNc2ccc3c(c2)ncn3C(C)C)c1OC	Luciferase inh 13µM (no result: GBA mod, PK Bst)
NCCNC(=S)S	none (no result: GBA mod, PK Bst)
O=C(CN1C(=O)c2cccc3cccc1c23)Nc1cccnc1	PK Bst 10
COc1ccccc1N1CCN(c2nc(C)nc3c2oc2ccccc23)CC1	HEK293 cAMP cs 25µM, TSHR agonist inconclusive
